# Assay outcomes (PubChem)
# VDR inhibitor: inhibitors of human vitamin D receptor. P11473. VDR-SRC2-3 peptide fluorescence polarization, 2 h. Potency, µM, usual class: inhibitors. 0.93% of 400,000 active
#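 Two reagent solutions held at 4 deg C in the dark were dispensed, compounds pinned at 23 nl, and the mixture incubated 2 h at room temperature. Read-out: fluorescence polarization of VDR–SRC2-3 peptide binding.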
# G9a inh: inhibitors of human histone lysine methyltransferase G9a; Q96KQ7; G9a H3K9 monomethylation, AlphaScreen, 2 h; Potency, µM (titrated, usually from 102 µM), usual class: inhibitors; 8.8% of 350,000 active; also: nearly all actives have a fitted effect of over 75% in size
# Target sequence (Q96KQ7 913-1193 limits assumed): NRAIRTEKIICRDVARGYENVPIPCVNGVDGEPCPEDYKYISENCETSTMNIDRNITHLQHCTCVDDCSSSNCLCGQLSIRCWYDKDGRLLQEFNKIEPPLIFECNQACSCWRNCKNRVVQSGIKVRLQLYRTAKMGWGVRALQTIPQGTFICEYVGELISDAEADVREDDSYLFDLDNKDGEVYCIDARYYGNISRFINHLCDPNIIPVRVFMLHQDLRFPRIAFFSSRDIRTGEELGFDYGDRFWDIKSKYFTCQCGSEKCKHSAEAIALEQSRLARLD
#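 Signal arises when biotinylated H3K9 peptide, once monomethylated, bridges streptavidin donor and antibody-captured acceptor beads. Enzyme at 20 nM was preincubated 15 min with test compounds; peptide 500 nM and SAM 20 uM then reacted for 2 h.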
# ALOX12 inh: inhibitors of human 12S-lipoxygenase ALOX12; 1.1% of 580,000 active; Potency, µM (titrated, usually from 108 µM), hits mostly inhibitors; AID 1671190; purified 12hLO, xylenol orange hydroperoxide absorbance; P18054
#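 Hydroperoxide product was detected by ferrous iron/xylenol orange as the 573 to 405 nm absorbance ratio. Arachidonic acid at 40 uM (final) was turned over for 30 min at room temperature by 150 nM human 12hLO, pH 7.0 Hepes buffer, after 15 min compound preincubation.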
# Glioma ERSR ind: ER stress response induction in glioma. Potency, µM, actives largely listed as activators. 0.02% of 420,000 active. U87-MG GRP78 promoter luciferase reporter, 16 h; also: series mostly up to about 76 µM; nearly all actives have a fitted effect of over 35% in size
#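 ERSR induction read as luciferase luminescence (Bright-Glo, 10 min at room temperature) in stably transfected human U87-MG glioma cells exposed to compounds for 16 h, using GRP78 as sensor.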
# Sfp PPTase inh: inhibitors of Bacillus subtilis Sfp phosphopantetheinyl transferase; Biochemical Sfp PPTase activity, qHTS; Potency, µM, usual class: inhibitors; 3.5% of 310,000 active; AID 1490;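 also: the enzyme is Sfp with the accession as filed and its product quenches rhodamine fluorescence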
#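 After 15 min at room temperature with compound, 15 nM Sfp received 5 uM rhodamine-CoA plus 12.5 uM BHQ-2-ybbR (50 mM Hepes pH 7.6, 10 mM MgCl2). Rate came from the fluorescence difference over 30 min, ex 525/em 598 nm.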
# Numbers stand for hits; n = inactive; u = inconclusive; x = no result given; ! = a repeat was not active; [ ] = another dose, or the depositor's remark. The sample as a whole holds a higher share of hits than the screen did. Calls follow the shape of the dose curve; as a rule, active = well fitted curve in the direction sought with a large enough effect; inconclusive = small, poorly fitted or top-dose-only effect, or another doubt; inactive = no such curve, though single readings can be large; an effect the other way counts as inactive or inconclusive.
SMILES,VDR inhibitor,G9a inh,ALOX12 inh,Glioma ERSR ind,Sfp PPTase inh
Cc1ccc(CN2CCN(/N=C/C=C/c3ccccc3[N+](=O)[O-])CC2)cc1,n,20µM,u,n,u
Cc1ccc(Sc2ccc(NC(=O)c3ccccc3)cc2)c(C)c1,x,x,n,x,x
COCCNC(=O)NC(=O)COC(=O)c1ccc2[nH]c3c(c2c1)CCCC3,n,n,n,n,n
O=C(Nc1ccccc1)N(O)c1ccc(Cl)cc1,28µM,n[12.7 µM],n,n,n
O=C(CSc1nc2c(c(=O)n1CCc1ccccc1)SCC2)Nc1ccc(C(F)(F)F)cc1,x,x,n,x,x
NC(=O)c1ccc(COC(=O)c2cc(S(N)(=O)=O)ccc2Cl)cc1,x,x,n,x,x
NC1CCCN(Cc2ccccc2F)C1 (stereo not given),x,x,n,x,x
Cc1cc(C)c2nc(NNC(=O)c3cc(-c4cccs4)nc4ccccc34)sc2c1,n,32µM,n,n,n
CCOC(=O)c1cc(C#N)c(SC)nc1C,n,x,n,n,n
CCCCOC(=O)C1[C@H]2C(=O)N(c3ccccc3CC)C[C@]23C=C[C@H]1O3 (stereo not given in full),n,n[12.7 µM],n,n,n
COc1ccc2c(C)c(CCC(=O)O)c(=O)oc2c1,x,x,n,x,x
Cc1cc(C)c(NC(=O)C2CCCCN2C)c(C)c1 (stereo not given),n,89µM,u,n,n
CCCSC1=C(C#N)C(c2ccccc2C)CC(=O)N1 (stereo not given),n,25µM,u,n,u
COc1ccc(C(=O)OCc2nc(-c3ccc(F)cc3)no2)cc1S(=O)(=O)N1CCCC1,x,x,n,x,x
Cc1nnc(NC(=O)c2cccc3c2ccn3C)s1,x,x,n,x,x
COc1ccc(Nc2nc(C(=O)NCc3ccco3)cs2)cc1,n,u,u,n,n
CCOCc1nnc(NC(=O)CSc2ccccc2)s1,n,n[12.7 µM],u,n,n
CCOC(=O)C1CCN(C(=S)Nc2ccccc2)CC1,n,x,n,n,n
CC1(C)CCC[C@]2(C)[C@H]3CCO[C@]3(C)CC[C@@H]12,x,x,n,x,x
CC(C)c1cccc(-c2csc(C(O)c3ccco3)n2)c1 (stereo not given),x,x,14µM,n,x
N#Cc1c(-c2ccc(Cl)cc2)cc(-c2ccccc2)nc1SCC(=O)O,u,u,11µM,n,n
CCOC(=O)C1CCCCN1Cc1cccc(F)c1 (stereo not given),n,3.55µM,u,n,n
CCOc1ccc(S(=O)(=O)NCCC(=O)N2CCN(c3ccc(OC)cc3)CC2)cc1,n,45µM,u,n,n
O=C(CSc1nnc(-c2cccnc2)s1)Nc1ccc(C(=O)O)cc1,n,14µM,n,n,n
COc1ccc(NC(=O)c2cccc(N3C(=O)c4cccc([N+](=O)[O-])c4C3=O)c2)cc1,n,n,n,n,n
SMILES,VDR inhibitor,G9a inh,ALOX12 inh,Glioma ERSR ind,Sfp PPTase inh
CC(=O)N1CCN(C(=S)c2cccc([N+](=O)[O-])c2)CC1,n,u,n,n,n
C/C(=N/NC(=O)CNC(=O)c1ccccn1)c1cccc([N+](=O)[O-])c1,n,17.8µM,n,n,n
CC(C)c1noc([C@@H]2C[C@H](NC(=O)C3CCCCC3)CN2C)n1,x,x,n,x,x
COc1ccc(N2CCN(C(=O)Cc3ccc(S(=O)(=O)N4CCOCC4)s3)CC2)cc1,n,44.7µM,n,n,n
COC(=O)CCNC(=O)c1ccc(COC(C)=O)cc1,x,x,n,x,x
Cc1cc(N2CCCC2)nc2ccc(NC(=S)NCCCN3CCC(C)CC3)cc12,n,50µM,n,n,n
COc1ccc(OCCC(=O)Nc2cccc3cccnc23)cc1,x,x,n,x,x
COc1ccc(C(=O)N2CCc3cc(OC)c(OC)cc3C2)cc1OC,n,n,n,n,n
COC(=O)Cn1c(=O)c2c(nc(-n3nc(C)c(C)c3C)n2C)n(C)c1=O,x,x,n,x,x
CC1CCC(NC(=O)c2cc3ccccc3c(Cl)n2)CC1 (stereo not given),x,x,40µM,x,x
c1ccc2c(-c3nc4ccccc4[nH]3)cccc2c1,x,x,n,n,x
O=C(NCc1cccnc1)c1ccc2oc(-c3ccc(C(F)(F)F)cc3)nc2c1,x,x,n,x,x
COc1ccc(C2CCCN2Cc2cc(=O)oc3cc(C)c(C)cc23)cc1 (stereo not given),x,x,n,x,x
Cc1cccc(C)c1Nc1c(-c2ccsc2)nc2ccccn12,n,14µM,u,n,x
CN(Cc1ccon1)C(=O)CC1C(=O)NCCN1Cc1cccc(Oc2ccccc2)c1 (stereo not given),n,u,u,n,n
CNC(=O)c1cc2cc(N(C)S(=O)(=O)c3ccc(Cl)cc3)ccc2s1,x,x,n,x,x
Cc1nc(SCC(=O)c2ccccc2)n[nH]1,50µM,3.2µM,n,n,56µM
CN1CCC2(CCN3CCc4c(oc5ccccc45)C3C2)N(C)C1=O (stereo not given),n,16µM!,x,n,x
O=[N+]([O-])c1cc(C(F)(F)F)cc([N+](=O)[O-])c1NCCCNc1ccc([N+](=O)[O-])c2cccnc12,n,3.55µM,n,n,n
